Values joined by “and” are separate entries in the source; they are usually repeats but may differ in a detail not shown here. Equal entries are not always repeated. Records with an inconclusive call do not appear. Active and inactive are the calls of the source. The call rests on the fitted dose curve; in most records, active means well fitted activation curve with a large enough effect; inconclusive means small, poorly fitted or top-dose-only effect; inactive means flat fitted curve, though single readings scatter.

This test can be described thus: Extended Characterization of HPGD Inhibitors: PGE2 Assay in A549 Cells. Conditions: PGE2 HTRF level, 16 h. The text has this: The central role of HPGD is to inactivate prostaglandins such as prostaglandin E2 (PGE2) or prostaglandin D2 (PGD2). These prostaglandins are involved in a number of processes, including inflammation, differentiation, and cellular signaling, which makes HPGD an important target for pharmacological intervention. A number of prostaglandins of particular biological interest have been identified as substrates of HPGD. […] Over-production of PGE2 has been reported to promote tumor-associated neovascularization, cell proliferation, and tumor growth. […] In this orthogonal assay, we set out to measure if compounds were able to increase PGE2 production NIH Chemical Genomics Center [NCGC] NIH Molecular Libraries Probe Centers Network [MLPCN] MLPCN Grant: MH084681 Assay Submitter (PI): Structural Genomics Consortium
A549 cells, LNCaP cells or media were dispensed in 384-well plates (ProxiPlate-384 Plus, PerkinElmer, Shelton, CT) at 5,000 cells/9.9 uL/well using a CappAero384 multichannel pipette (Odense, Denmark). Separately on the plate, 10 uL of PGE2 calibration standards at a starting assay concentration of 5,000 pg/mL (1:2 dilution, 12-points, n = 1, prepared in media, Cisbio, Bedford, MA) were dispensed. Compounds (100 nL, final concentration range from 41.9 nM to 100 uM) were transferred using an ATS Acoustic Liquid Dispenser (EDC Biosystems, Fremont, CA). After being mixed using an automated liquid handler (CyBio, Jena, Germany), samples were incubated (37 deg C, 5% CO2, under a humidified atmosphere) for 16 hours. PGE2 labeled conjugates were added to each well, first 5 uL of PGE2-d2, followed by 5 uL of anti-PGE2-cryptate, centrifuged (1,500 rpm, 15 sec) and incubated (RT, protected from light) for 5 hours. Time-resolved fluorescence intensity (320 nm excitation, 615 and 665 nm emission) was measured using an Envision plate reader (PerkinElmer). Data was expressed as the ratio of 665 nm/615 nm emissions. Concentration (pg/mL) of samples were calculated from a 4-parameter logistic calibration curves of the PGE2 standards.
Consider `O=[N+]([O-])c1ccccc1CSc1nc2ncc(Br)cc2[nH]1`, for which the Potency was 0.148 µM (active).

Take `COc1ccc(-n2cnc3cc(C(=O)N4CCCCC4)ccc32)cc1`: the Potency was 0.662 µM (active).

For the compound `Cc1cc(-c2nnc3n2CCCCC3)c(C)n1-c1cccc(C#N)c1`, the Potency was 2.64 µM (active).

As for `Cc1cc(-c2nnc3n2CCCCC3)c(C)n1-c1ccncc1`, the Potency is 33.2 µM (active).

For `COc1cccc(-n2cnc3cc(C(=O)N4CCCCC4)ccc32)c1`, the Potency is 0.833 µM (active).

As to `CC(C)(C)c1cccc(-n2cnc3cc(C(=O)N4CCCCC4)ccc32)c1`, the Potency was 18.7 µM (active).

Take `Cc1cc(-c2nnc3n2CCCCC3)c(C)n1-c1cccc(Cl)c1`: the Potency is 0.59 µM (active).

Consider `O=C(c1ccc2c(c1)ncn2-c1cccc(C(F)(F)F)c1)N1CCCCC1`, for which the Potency was 2.64 µM (active).

Take `O=[N+]([O-])c1ccc(CSc2nc3ncc(Br)cc3[nH]2)cc1`: the Potency is 0.235 µM (active).

As to `COc1ccc(CSc2nc3ncc(Br)cc3[nH]2)cc1F`, the Potency was 7.43 µM (active).

As for `CCCCn1cnc2cc(C(=O)N3CCCCC3)ccc21`, the Potency is 2.96 µM (active).

On to `CC(C)c1cccc(-n2cnc3cc(C(=O)N4CCCCC4)ccc32)c1`, for which the Potency is 2.35 µM (active).

With `CCOC(=O)c1ccc(-n2cnc3cc(C(=O)N4CCCCC4)ccc32)cc1`, the Potency is 1.87 µM (active).

Turning to `CC(C)(C)c1ccc(-n2cnc3cc(C(=O)N4CCCCC4)ccc32)cc1`, the Potency was 20.9 µM (active).

For `Cc1cc(-c2nnc3n2CCCCC3)c(C)n1-c1ccc(F)cc1`, the Potency was 0.662 µM (active).

In the case of `Brc1cnc2nc(SCc3cccnc3)[nH]c2c1`, the Potency was 8.33 µM (active).

Consider `Brc1cnc2nc(SCc3ccccn3)[nH]c2c1`, for which the Potency is 5.9 µM (active).

In the case of `Cc1cccc(-n2cnc3cc(C(=O)N4CCC(Br)CC4)ccc32)c1`, the Potency is 1.18 µM (active).

Take `Cc1cccc(-n2cnc3cc(C(=O)N4CCCC(C)(C)C4)ccc32)c1`: the Potency was 0.743 µM (active).

`Cc1cc(-c2nnc3n2CCCCC3)c(C)n1-c1ccccn1`: the Potency is 26.4 µM (active).

Consider `Cc1cc(-c2nnc3n2CCCCC3)c(C)n1-c1ccc(C(F)(F)F)cc1`, for which the Potency is 0.833 µM (active).

`Brc1cnc2nc(SCc3ccncc3)[nH]c2c1`: the Potency is 0.833 µM (active).

In the case of `CCCCC[C@H](O)/C=C/[C@H]1[C@H](O)CC(=O)[C@@H]1C/C=C\CCCC(=O)O`, the Potency is 0.148 µM (active).

As to `c1ccc(-n2cc(-c3nnc4n3CCCCC4)c3ccccc32)cc1`, the Potency is 1.66 µM (active).

With `Cc1ccc(-n2c(C)cc(-c3nnc4n3CCCCC4)c2C)cc1`, the Potency is 0.166 µM (active).

In the case of `Clc1ccc(CSc2nc3ncc(Br)cc3[nH]2)cc1`, the Potency was 16.6 µM (active).

With `O=[N+]([O-])c1cccc(CSc2nc3ncc(Br)cc3[nH]2)c1`, the Potency is 0.418 µM (active).

As for `Cc1cccc(-n2cnc3cc(C(=O)N4CCCC4)ccc32)c1`, the Potency was 1.87 µM (active).

Turning to `CN1CC[C@@H](c2c(O)cc(O)c3c(=O)cc(-c4ccccc4Cl)oc23)[C@@H](O)C1`, the Potency is 3.32 µM (active).

Regarding `Cc1cccc(-n2cnc3cc(C(=O)N4CCCCC4)ccc32)c1`, the Potency was 0.469 µM (active).

With `COc1ccccc1-n1cnc2cc(C(=O)N3CCCCC3)ccc21`, the Potency was 16.6 µM (active).

On to `Clc1cccc(CSc2nc3ncc(Br)cc3[nH]2)c1`, for which the Potency is 0.296 µM (active).

Take `N#Cc1cccc(CSc2nc3ncc(Br)cc3[nH]2)c1`: the Potency was 7.43 µM (active).

`Cc1cc(-c2nnc3n2CCCCC3)c(C)n1-c1ccc(Br)cc1`: the Potency was 0.59 µM (active).

For `CC(C)(C)n1cnc2cc(C(=O)N3CCCCC3)ccc21`, the Potency is 2.09 µM (active).

Turning to `Cc1ccc(-n2cnc3cc(C(=O)N4CCCCC4)ccc32)cc1`, the Potency is 0.469 µM (active).

With `Cc1cc(-c2nnc3n2CCCCC3)c(C)n1-c1ccccc1`, the Potency was 372 nM (active) and 2.64 µM (active).

As for `Cc1cccc(-n2cnc3cc(C(=O)N4CCCCCC4)ccc32)c1`, the Potency is 2.96 µM (active).

As for `N#Cc1ccccc1CSc1nc2ncc(Br)cc2[nH]1`, the Potency is 372 nM (active) and 7.43 µM (active) and 743 nM (active).

As to `N#Cc1ccc(CSc2nc3ncc(Br)cc3[nH]2)cc1`, the Potency is 0.332 µM (active).

Values taken from PubChem BioAssay AID743167 (National Center for Advancing Translational Sciences (NCATS), 2013).
